Results reported in PubChem BioAssay (NCATS).
Records with an inconclusive call do not appear. Active and inactive are the calls of the source. Unless noted, calls follow the shape of the dose curve; as a rule, active = well fitted curve in the direction sought with a large enough effect; inconclusive = small, poorly fitted or top-dose-only effect, or another doubt; inactive = no such curve, though single readings can be large; an effect the other way counts as inactive or inconclusive.

Experiments:
[1] = P-glycoprotein substrates identified in KB-3-1 adenocarcinoma cell line, qHTS therapeutic library screen (AID 1346986); also: nearly all actives have a fitted effect of over 60% in size
In short: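 Resistance attributable to P-gp was assessed by comparing AC50 in KB-8-5-11 with parental KB-3-1 and by tariquidar reversal. Cells were exposed 72 h and viability read by CellTiter-Glo.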

[2] = tested on: Zika virus NS2B-NS3 protease (unlinked complex); test: Primary screen GU Rhodamine qHTS for Zika virus inhibitors: Unlinked NS2B-NS3 protease assay (AID 1347159); also: % is scaled to controls: 0 for no effect and ±100 for the full control effect; nearly all actives have a fitted effect of over 60% in size
In short: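 Noncovalent NS2B hydrophilic domain/NS3 protease complex (25 nM final) in 10 mM Tris-HCl pH 8.0, 0.01% Tween 20, preincubated 15 min with compounds (up to 114 microM), then 1.5 microM Rhodamine110 substrate. Fluorescence change over 15 min fitted to 4-parameter Hill.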

[3] = Primary qHTS for inhibitors of nuclear receptor binding SET domain protein 2 (NSD2) in an isogenic RCH-ACV NSD2 p.E1099K mutant (9B) (AID 1645876); also: nearly all actives have a fitted effect of over 70% in size; also: potency is read from the fitted curve at half-maximal effect
[4] = Primary qHTS for inhibitors of nuclear receptor binding SET domain protein 2 (NSD2) in an RCH-ACV wild type WT cells (2C) (AID 1645877); also: nearly all actives have a fitted effect of over 70% in size; also: potency is read from the fitted curve at half-maximal effect
[5] = Primary redox qHTS assay for identification of artifact compounds. (AID 1845223);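 also: 0% = DMSO and 100% = reference compound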
In short: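 Amplex Red (25 uM) and HRP (250 mU/mL) in HBSS, with compounds for 15 min, then 250 uM DTT for 30 min, room temperature, dark. Fluorescence 525/598 nm read; normalized to DMSO and 10 uM DA3003; Hill fit.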

HEK293 = test: Cytotoxic Profiling of Annotated Libraries Using Quantitative High-Throughput Screening (AID 1296008); conditions: Five cell lines viability, CellTiter-Glo ATP luminescence, 48-72 h; max response: stronger effect = lower value; also: nearly all actives have a fitted effect of over 60% in size; also: potency is read from the fitted curve at half-maximal effect; as to max response: % is scaled to controls: 0 for no effect and ±100 for the full control effect
In short: (§1)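 Compounds were pin-transferred onto cells and incubated 48 or 72 hr at 37 degree Celsius, 95% humidity. CellTiter-Glo was added, plates sat 10 min at room temperature, then ATP-coupled luminescence was imaged as the viability read-out.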

NIH3T3 = test: qHTS assay to identify novel small-molecules to repurpose for Merkel cell carcinoma treatment (AID 1296009); conditions: MCC and control cell lines, CellTiter-Glo viability, 72 h; at 44.8 µM (top of the series) unless noted; also: nearly all actives have a fitted effect of over 60% in size
In short: (§2)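 qHTS format: cells treated with library compounds in DMSO across 8 (NPC) or 11 (MIPE) concentrations. Readout after 72 hr at 37 degree celsius was CellTiter-Glo luminescence.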

[6] = Primary fluorescence-based thiol-reactive (MSTI) qHTS assay for identification of artifact compounds. (AID 1845221);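 also: thiol-reactive compounds lower the probe fluorescence signal; nearly all actives have a fitted effect of over 65% in size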
In short: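 First, 4 uM MSTI in 2% DMSO/PBS pH 7.4 was dispensed; next, compounds were added; then plates sat 1 h at room temperature without light. Finally, emission at 598 nm was recorded.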

KB-3-1 = test: Cytotoxic Profiling of Annotated Libraries Using Quantitative High-Throughput Screening (AID 1296008); conditions: Five cell lines viability, CellTiter-Glo ATP luminescence, 48-72 h; max response: stronger effect = lower value; also: nearly all actives have a fitted effect of over 60% in size; also: potency is read from the fitted curve at half-maximal effect; as to max response: % is scaled to controls: 0 for no effect and ±100 for the full control effect
In short: as §1

SKOV3 = test: Primary qHTS to identify gynecologic anti-cancer compounds using libraries of approved drugs and bioactive compounds (AID 1345084); conditions: Gynecologic cancer cell panel viability, ATPlite luminescence, 48 h; series mostly up to 57.5 µM; also: nearly all actives have a fitted effect of over 55% in size; also: potency is read from the fitted curve at half-maximal effect
In short: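 48 h compound exposure at 37 C, 5% CO2; five-point qHTS. ATPlite luminescence readout of cell ATP.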

[7] = target: Cytochrome P450 2D6 (Homo sapiens) (UniProt P10635); test: Cytochrome P450 family 2 subfamily D member 6 (CYP2D6) small molecule antagonists: luciferase biochemical (cell-free) qHTS assay (AID 1645840; active = well fitted curve in the direction sought with a large enough effect in the repeat runs; an effect the other way counts as inactive or inconclusive; also: nearly all actives have a fitted effect of over 55% in size; also: potency is read from the fitted curve at half-maximal effect; as to activity change, negative = inhibition: % is scaled to controls: 0 for no effect and ±100 for the full control effect)
In short: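 P450-Glo luminescent screen: recombinant CYP2D6 enzyme–proluciferin substrate mix preincubated with compound 10 min at room temperature, then NADPH regeneration added for 1 h at room temperature. Detection reagent added for 20 min; luciferin light read as relative luminescence units.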

[8] = target: Cytochrome P450 2C9 (Homo sapiens) (UniProt P11712); test: Cytochrome P450 family 2 subfamily C member 9 (CYP2C9) small molecule antagonists: luciferase biochemical (cell-free) qHTS assay (AID 1645842; active = well fitted curve in the direction sought with a large enough effect in the repeat runs; an effect the other way counts as inactive or inconclusive; also: nearly all actives have a fitted effect of over 55% in size; also: potency is read from the fitted curve at half-maximal effect)
In short: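 Luminescence, after 20 min with luciferin detection reagent, reflected CYP2C9 turnover during a 1 h NADPH-driven reaction at 37C. Enzyme-substrate mix contained 0.4% bovine serum albumin and was preincubated with compound 10 min at room temperature.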

HaCat [9] = test: Cytotoxic Profiling of Annotated Libraries Using Quantitative High-Throughput Screening (AID 1296008); conditions: Five cell lines viability, CellTiter-Glo ATP luminescence, 48-72 h; max response: stronger effect = lower value; also: nearly all actives have a fitted effect of over 60% in size; also: potency is read from the fitted curve at half-maximal effect; as to max response: % is scaled to controls: 0 for no effect and ±100 for the full control effect
In short: as §1

CRL-7250 = normal cell line; test: qHTS assay to identify novel small-molecules to repurpose for Merkel cell carcinoma treatment (AID 1296009); conditions: MCC and control cell lines, CellTiter-Glo viability, 72 h; series mostly up to 92 µM; also: nearly all actives have a fitted effect of over 60% in size
In short: as §2

[10] = target: Catechol O-methyltransferase (Homo sapiens) (UniProt P21964); test: Confirmatory Screen for Target Class Profiling of Small Molecule Inhibitors of Methyltransferases (AID 1745852); conditions: MTase-Glo luminescence, SAH detection, recombinant enzyme; measured here: COMT max response; stronger effect = lower value
[11] = target: Guanidinoacetate N-methyltransferase (Homo sapiens) (UniProt Q14353); test: as above; conditions: activity change, negative = inhibition: at 57.3 µM (top of the series) unless noted
[12] = target: Nicotinamide N-methyltransferase (Homo sapiens) (UniProt P40261); test: as above; conditions: MTase-Glo luminescence, SAH detection, recombinant enzyme; measured here: NNMT max response; stronger effect = lower value
[13] = target: Phenylethanolamine N-methyltransferase (Homo sapiens) (UniProt P11086); test: as above; conditions: MTase-Glo luminescence, SAH detection, recombinant enzyme; measured here: PNMT max response; stronger effect = lower value
HACAT [14] = test: qHTS assay to identify novel small-molecules to repurpose for Merkel cell carcinoma treatment (AID 1296009); conditions: MCC and control cell lines, CellTiter-Glo viability, 72 h; at 44.8 µM (top of the series) unless noted; also: nearly all actives have a fitted effect of over 60% in size
In short: as §2

[15] = qHTS drug screen for cell cycle checkpoint inhibitors in PARPi-resistant BRCA-mutant ovarian cancer cell lines. (AID 1963452; calls by dose curve); conditions: PEO1/OlaR viability, CellTiter-Glo luminescence, 96 h, stronger effect = lower value
In short: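 PEO1, PEO4 and PEO1/OlaR ovarian cancer cells, 600 per well, exposed 96 h at 37C to a dilution series. Viability read by CellTiter-Glo luminescence, normalized to DMSO and empty wells; activity summarized as Z-AUC.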

Chain of Cytochrome P450 2C9 (Homo sapiens) (P11712 whole entry, looked up): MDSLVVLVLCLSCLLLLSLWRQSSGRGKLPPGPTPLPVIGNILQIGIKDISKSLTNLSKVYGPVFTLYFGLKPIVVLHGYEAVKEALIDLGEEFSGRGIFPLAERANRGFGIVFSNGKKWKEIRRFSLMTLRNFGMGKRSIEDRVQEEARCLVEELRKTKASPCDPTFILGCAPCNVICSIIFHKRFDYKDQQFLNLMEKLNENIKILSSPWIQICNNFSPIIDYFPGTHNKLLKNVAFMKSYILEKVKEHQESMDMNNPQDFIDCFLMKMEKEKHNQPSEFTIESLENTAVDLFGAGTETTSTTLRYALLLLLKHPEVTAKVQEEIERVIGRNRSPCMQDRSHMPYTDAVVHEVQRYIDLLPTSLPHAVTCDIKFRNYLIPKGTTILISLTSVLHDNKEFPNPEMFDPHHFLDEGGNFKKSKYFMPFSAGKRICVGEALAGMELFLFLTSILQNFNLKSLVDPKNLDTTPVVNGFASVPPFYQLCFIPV
Chain of Cytochrome P450 2D6 (Homo sapiens) (P10635 whole entry, looked up): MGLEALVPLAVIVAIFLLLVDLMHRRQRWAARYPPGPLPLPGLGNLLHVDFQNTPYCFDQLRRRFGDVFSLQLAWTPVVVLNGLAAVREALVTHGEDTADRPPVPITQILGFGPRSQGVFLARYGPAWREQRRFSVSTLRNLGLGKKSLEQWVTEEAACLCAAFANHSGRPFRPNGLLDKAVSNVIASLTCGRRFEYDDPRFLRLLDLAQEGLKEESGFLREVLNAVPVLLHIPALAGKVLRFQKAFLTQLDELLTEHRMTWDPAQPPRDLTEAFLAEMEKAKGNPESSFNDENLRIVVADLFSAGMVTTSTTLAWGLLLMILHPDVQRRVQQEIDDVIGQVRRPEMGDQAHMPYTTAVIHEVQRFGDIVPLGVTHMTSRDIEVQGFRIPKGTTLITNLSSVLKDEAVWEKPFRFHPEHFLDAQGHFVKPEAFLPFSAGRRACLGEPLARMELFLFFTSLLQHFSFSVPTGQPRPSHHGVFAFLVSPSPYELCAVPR
Chain of Phenylethanolamine N-methyltransferase (Homo sapiens) (P11086 whole entry, looked up): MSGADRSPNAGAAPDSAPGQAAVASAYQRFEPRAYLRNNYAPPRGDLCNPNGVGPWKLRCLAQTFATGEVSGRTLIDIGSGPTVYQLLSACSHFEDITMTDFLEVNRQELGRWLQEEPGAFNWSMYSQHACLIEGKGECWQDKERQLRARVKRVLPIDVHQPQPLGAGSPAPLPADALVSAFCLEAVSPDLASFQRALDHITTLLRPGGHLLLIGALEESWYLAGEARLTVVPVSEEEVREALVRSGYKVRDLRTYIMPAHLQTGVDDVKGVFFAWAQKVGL
Chain of Catechol O-methyltransferase (Homo sapiens) (P21964 whole entry, looked up): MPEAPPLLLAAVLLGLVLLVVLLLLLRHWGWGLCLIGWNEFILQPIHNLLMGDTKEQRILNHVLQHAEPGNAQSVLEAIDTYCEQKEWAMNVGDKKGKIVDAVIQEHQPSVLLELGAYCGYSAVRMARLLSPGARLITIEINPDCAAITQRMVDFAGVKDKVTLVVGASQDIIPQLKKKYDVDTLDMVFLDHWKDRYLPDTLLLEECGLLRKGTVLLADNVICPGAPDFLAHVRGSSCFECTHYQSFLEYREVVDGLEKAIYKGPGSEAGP
Chain of Nicotinamide N-methyltransferase (Homo sapiens) (P40261 whole entry, looked up): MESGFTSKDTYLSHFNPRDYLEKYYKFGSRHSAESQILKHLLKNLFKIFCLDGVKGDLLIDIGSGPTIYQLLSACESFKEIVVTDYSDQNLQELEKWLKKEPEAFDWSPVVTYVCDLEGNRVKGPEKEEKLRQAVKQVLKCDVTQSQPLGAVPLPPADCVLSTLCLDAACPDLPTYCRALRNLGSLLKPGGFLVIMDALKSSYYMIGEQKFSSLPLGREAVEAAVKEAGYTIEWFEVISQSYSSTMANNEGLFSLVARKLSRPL

CN1CCN(c2nc3ccccc3nc2Cl)CC1
inactive: Potency [1] | Potency [2] | Potency [3] | Potency [4] | Potency [5] | outcome (HEK293) | outcome (NIH3T3)

CC1=CC2OC3CC(O)[C@](C)([C@@]2(C)C(O)C1=O)[C@]31CO1 (some centres undefined)
inactive: Potency [2] | Potency [6]
active: Potency [3] 5.15 µM | Potency [4] 4.09 µM | Potency (HEK293) 5.17 µM | Potency (KB-3-1) 7.31 µM

COC(=O)C12C(=O)C(C)(O)C(=O)C1(C)C(C)=CC1C34CCC(OC3=O)C(C)(C)C4CCC12C (centres undefined)
inactive: Potency [2] | Potency [3] | Potency [4] | Potency [5] | max response (HEK293) -13.4% | max response (KB-3-1) -12.2% | Potency (SKOV3)

C=C(C)[C@@]12O[C@@H]1[C@@]1(C)C(=CC2=O)CC[C@@H](OC(C)=O)[C@@H]1C
inactive: Potency [6]
active: Potency [3] 4.59 µM | Potency [4] 3.25 µM | Potency (HEK293) 3.26 µM | Potency (KB-3-1) 13 µM | Potency (SKOV3) 3.16 µM

C=C1C[C@]2(O)[C@@]3(C)CCC(=O)C(C)(C)C3=C(O)C(=O)[C@@]2(C)[C@@H]2C(=O)O[C@@](C)(C(=O)OC)C(=O)[C@@]12C
inactive: Potency [3] | Potency [4] | outcome (HEK293) | Potency (SKOV3)

CN=C(NS(=O)(=O)c1ccc(Cl)cc1)N1C[C@H](c2ccccc2)C(c2ccc(Cl)cc2)=N1
inactive: Potency [2] | Potency [7] | Potency [8] | Potency [6] | Potency [5] | max response (HaCat [9]) -7.89% | max response (KB-3-1) -19.1% | Potency (CRL-7250) | Potency (SKOV3)

C[C@@H]1O[C@@H](OC2CCC3(C=O)C(CCC4C3CCC3(C)C(C5=CC(=O)OC5)C(O)CC43O)C2)[C@H](O)[C@H](O)[C@H]1O[C@@H]1O[C@H](CO)[C@@H](O)[C@H](O)[C@H]1O (some centres undefined)
active: Potency [3] 2.42 µM | Potency [4] 4.83 µM | Potency (HEK293) 3.85 µM | Potency (SKOV3) 11.2 µM
inactive: Potency [5]

CCCN(CCC)[C@@H]1CCc2ccc3[nH]c(C#N)cc3c2C1
active: Potency [7] 0.338 µM
0%: activity change, negative = inhibition [11]
-9.72%: activity [12]
-4.55%: activity [13]
inactive: Potency [1] | Potency [2] | Potency [3] | Potency [4] | Potency [5] | outcome (HaCat [9]) | outcome (KB-3-1) | Potency (CRL-7250) | outcome (HACAT [14]) | outcome (NIH3T3)
-0.359%: activity [10]

Cc1c(N[C@@H](c2nnc(-c3ccc(C#N)cc3)o2)[C@H](C)O)ccc(C#N)c1Cl
inactive: Potency [6] | Potency [5] | max response (HaCat [9]) -11% | max response (KB-3-1) -17.4% | Potency (CRL-7250) | Potency (SKOV3)

CC12CCC3C(C1)c1c(cc(O)c(C(=O)c4ccccc4)c1OC3(C)C)O2 (centres undefined)
inactive: Potency [3] | Potency [4] | Potency [6] | max response (HaCat [9]) -1.85% | max response (KB-3-1) -6.92% | Potency (CRL-7250) | Potency (SKOV3)

COc1ccc2c(c1)c(CCN(C)C)cn2S(=O)(=O)c1ccccc1
inactive: Potency [2] | Potency [6] | Potency [5] | outcome (HaCat [9]) | max response (KB-3-1) -1.74% | outcome (HACAT [14]) | outcome (NIH3T3) | Potency (SKOV3)
active: Potency [7] 1.51 µM | Potency [8] 15.1 µM

C[C@]12CC[C@H](O)C[C@@]1(O)CC[C@@H]1[C@@H]2CC[C@]2(C)[C@@H](c3ccc(=O)oc3)CC[C@]12O
inactive: Potency [2] | Potency [6] | Potency [5] | Potency (SKOV3)
active: Potency (HEK293) 0.0517 µM

COc1cc(C(=O)N2CC[C@@H](O)[C@@H](N)C2)cc2nc(-c3cc4ccccc4n3CC3CC3)n(C)c12
1.05: Z-AUC ([15]; measured here: PEO1 parental Z-AUC)
0.456: Z-AUC ([15]; measured here: PEO4 Z-AUC)
active: Potency [3] 20.9 µM | Potency [4] 18.6 µM | Potency (HEK293) 14.8 µM
inactive: Z-AUC [15] 0.124

Cc1ccc2c(c1)[C@H]1CN(C)CC[C@H]1N2C(=O)CSc1nnnn1-c1ccc(Cl)cc1
active: Potency [7] 10.7 µM
inactive: Potency [2] | Potency [8] | Potency [3] | Potency [4] | Potency [6] | Potency [5] | outcome (HaCat [9]) | max response (KB-3-1) -5.2% | outcome (HACAT [14]) | outcome (NIH3T3) | Potency (SKOV3)

CC(=O)O[C@H]1C[C@]2(O)[C@@H]3CC[C@@H]4C[C@@H](O)CC[C@]4(C)[C@H]3CC[C@]2(C)[C@H]1c1ccc(=O)oc1
inactive: Potency [6]
active: Potency [3] 0.0459 µM | Potency [4] 0.0578 µM | Potency (HEK293) 0.0461 µM | Potency (KB-3-1) 0.058 µM | Potency (SKOV3) 0.1 µM

O=C(N1CCCCC1Cc1ccccc1)n1cc(-c2ccc(-c3ccccc3)cc2)nn1 (centres undefined)
inactive: Potency [2] | Potency [7] | Potency [6] | Potency [5] | outcome (HaCat [9]) | max response (KB-3-1) -19% | outcome (HACAT [14]) | outcome (NIH3T3) | Potency (SKOV3)
active: Potency [8] 2.68 µM

CN1CCC2=C(C1)c1ccccc1Cc1ccccc12
active: Potency [7] 0.477 µM
inactive: Potency [2] | Potency [8] | Potency [6] | Potency [5] | outcome (HaCat [9]) | max response (KB-3-1) -19% | Potency (CRL-7250) | outcome (HACAT [14]) | Potency (SKOV3)

CC(C)[C@H](NC(=O)c1nn(Cc2ccc(F)cc2)c2ccccc12)C(N)=O
active: Potency [7] 16.9 µM | Potency [8] 6.74 µM
inactive: Potency [2] | Potency [3] | Potency [4] | max response (HEK293) -11.8% | max response (KB-3-1) 0.24% | Potency (SKOV3)
